TGFb inhibitor – blocks TGF-b signaling | HepG2 CAGA-GFP TGF-b/SMAD3 reporter, GFP fluorescence, 18 h; TGF-beta stimulated, 500 pg/mL final | Potency, µM (doses to about 46.1 µM), most hits filed as inhibitors | hit rate 1.2% among 410,000; note: nearly all actives have a fitted effect of over 65% in size
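TGF-beta reporter screen: HEPG2 CAGA-GFP, 1% FBS, 500 pg/mL TGF-beta final, 18 h; per-cell GFP summed per well; curves fitted and categorized by class.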
S2 tox – reduces viability in counter-screen for ATXN expression inhibitors; hit rate 0.49% among 400,000; Potency, µM (top dose mostly 56.7 µM), most hits filed as cytotoxic; S2 cells (HEK-293 line with an ATXN2-luciferase reporter) viability, CellTiter-Fluor protease fluorescence, 24 h; note: nearly all actives have a fitted effect of over 40% in size
ATXN2 expr inh – ATXN2 expression inhibition. HEK-293 ATXN2-luciferase reporter, luminescence, 24 h. Potency, µM (doses to about 57 µM), most hits filed as inhibitors. hit rate 0.72% among 360,000; note: nearly all actives have a fitted effect of over 55% in size
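ATXN2-luciferase reporter cells (luciferase flanked by upstream and downstream ATXN2 gene portions) were treated 24 h at 37 °C with compounds at up to 57 uM. SteadyGlo luminescence gave expression; GF-AFC fluorescence gave viability.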
RORgamma inh – blocks mouse ROR gamma transcriptional activity; hit rate 5.4% among 310,000; Drosophila S2 Gal4-RORgamma UAS-luciferase reporter, 20 h; P51450; Potency, µM (series often up to 53.6 µM), most hits filed as inhibitors; note: nearly all actives have a fitted effect of over 60% in size
Target sequence (P51450 whole entry, looked up, the tested form may be a part): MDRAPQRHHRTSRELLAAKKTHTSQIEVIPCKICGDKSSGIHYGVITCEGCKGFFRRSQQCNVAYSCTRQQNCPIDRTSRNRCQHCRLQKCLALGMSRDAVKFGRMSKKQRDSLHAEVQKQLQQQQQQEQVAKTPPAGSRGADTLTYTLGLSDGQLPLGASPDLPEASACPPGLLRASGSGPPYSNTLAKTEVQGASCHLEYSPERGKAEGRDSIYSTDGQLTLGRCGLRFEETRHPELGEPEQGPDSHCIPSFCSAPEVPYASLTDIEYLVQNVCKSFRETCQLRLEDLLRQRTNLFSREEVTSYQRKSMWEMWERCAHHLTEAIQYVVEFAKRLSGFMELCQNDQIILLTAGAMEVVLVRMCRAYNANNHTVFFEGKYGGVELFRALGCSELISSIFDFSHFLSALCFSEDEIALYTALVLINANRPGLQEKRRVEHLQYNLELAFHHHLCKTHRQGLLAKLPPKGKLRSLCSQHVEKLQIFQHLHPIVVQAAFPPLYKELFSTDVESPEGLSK
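Stable Schneider cell line, Gal4 DNA-binding domain fused to ROR gamma, UAS-luciferase. Cmpd 1 hr RT → CuSO4 700 uM final → 20 hr RT → luciferase reagent 10 min → luminescence.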
HepG2 viability – kills HepG2 cells in TGF-b inhibitor counter-screen; HepG2 CAGA-GFP viability, ATP luminescence, 18 h; Potency, µM (titrated, usually from 46.1 µM), usual class: cytotoxic; hit rate 0.76% among 410,000; AID 588856
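CellTiter-Glo luminescence gave cytotoxicity after 18 hours at 37 degrees C. The cells were HepG2 CAGA-GFP in 1% FBS DMEM, stimulated with 500 pg/mL TGF-beta after compound addition. %Activity was normalised to no-cell wells (complete cell-killing) and DMSO (no toxicity), and curves were fitted and classified.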
VP16 counter – Gal4-VP16 reporter inhibition counter-screen. hit rate 3.5% among 310,000. Drosophila S2 Gal4-VP16 UAS-luciferase, luminescence, 20 h. Potency, µM (top dose mostly 53.6 µM), most hits filed as inhibitors. AID 2546;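 note: Gal4-VP16 expression switched on by copper sulfate through the metallothionein promoter; nearly all actives have a fitted effect of over 50% in size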
Hits are given with their value; – = inactive; ? = inconclusive; · = not tested or not shown; ! = not confirmed by another sample; [ ] = remark or other dose. Only some compounds are listed: those with a hit (about 6.1% of all), similar ones and a draw of the others. Calls come from the whole dose curve; as a rule, active = well fitted curve in the direction sought with a large enough effect; inconclusive = small, poorly fitted or top-dose-only effect, or another doubt; inactive = no such curve, though single readings can be large; an effect the other way counts as inactive or inconclusive.

SMILES	TGFb inhibitor	S2 tox	ATXN2 expr inh	RORgamma inh	HepG2 viability	VP16 counter
CC(C)(C)OC(=O)CN1C(=O)S/C(=C\c2ccc(-c3cccc(C(=O)O)c3)o2)C1=O	·	·	·	?	·	–
Cc1ccccc1CN1CCc2cc([N+](=O)[O-])ccc21	–	–	?	–	13µM	–
CC1=CC2C(C(O)CC3(C)C2CC(C)C32OCOC23COCO3)C2(C)C/C(=C\O)C(=O)C=C12 (configuration not stated)	5.6µM	·	?	·	11µM	·
C=Cc1ncc(OC)c2c1[nH]c1ccccc12	20µM	·	?	·	13µM	·
Cc1oc(-c2ccccc2NC(=O)c2ccsc2)nc1CN(C)CC1CC=CCC1 (configuration not stated)	·	–	·	·	·	·
Cc1ccc(CNc2ccc3c(c2)ncn3C)cc1	–	–	–	–	–	–
O=C(NC(=S)N1CCCC1)c1ccccc1	–	–	–	3.98µM	–	7.08µM
COc1cccc(/C=N/Nc2nc(Nc3ccccc3)nc(-n3nc(C)cc3C)n2)c1O	1.6µM	?	?	1.1µM	–	2.5µM
O=[N+]([O-])c1cc(S(=O)(=O)C(F)(F)F)ccc1Sc1nc2ccccc2s1	?	?	?	7.9µM	18µM	6.3µM
C/C(=N\NC(=S)Nc1cccc(C)c1)c1cccc(N)c1	–	–	–	4.47µM	–	3.16µM
CN(C)C(=O)COc1ccc(C(=O)/C=C/c2cccnc2)cc1	?	?	–	18µM	–	?
O=C(c1ccccc1Cl)N1CCCCC1CCN1CCOCC1 (configuration not stated)	–	·	·	·	–	·
CCOC(=O)[C@H](CCc1ccccc1)N[C@@H](C)C(=O)N1Cc2cc(OC)c(OC)cc2C[C@H]1C(=O)O	·	–	–	·	·	·
COc1cccc(C(=O)NC(=S)Nc2ccc3oc(=O)ccc3c2)c1	–	–	–	?	–	?
C#CCOC(=O)c1ccccc1C(=O)n1nnc2ccccc21	?	–	–	17.8µM	–	?
O=C(NCc1ccccn1)c1cnn(-c2nccc(-c3cccs3)n2)c1C1CC1	·	–	·	·	·	·
CCN(CC)c1ccc(/C=N/NC(=O)c2nnn(-c3nonc3N)c2-c2ccc(C)cc2)cc1	–	·	·	13µM	–	?
CCCN(CCC)C(=O)CSc1nc2n[nH]c(C)c2c(=N)n1-c1ccc(OC)cc1	–	–	–	?	–	?
O=C(Nc1ccc(Cl)cc1)NC1CCCCC1	–	–	–	–	–	?
CCOc1ccc(N(CC(=O)NC2CC3CCC2C3)S(=O)(=O)c2ccc(C)cc2)cc1 (configuration not stated)	?	–	–	–	–	–
O=C(Oc1ccc(F)cc1)c1nc(SCc2ccccc2F)ncc1Cl	–	·	·	·	–	·
CC(Sc1nc(=O)cc(N)n1CCc1ccccc1)C(=O)Nc1ccccc1C#N (configuration not stated)	–	–	–	·	–	·
Cc1ccc(S(=O)(=O)/C=C/C#N)cc1	·	·	·	1.1µM	·	0.56µM
CN(C)c1ccc(-c2nc3cc(N)ccc3o2)cc1	–	–	?	7.9µM	–	7.1µM
O=C(/C=C/c1ccc(O)cc1)c1ccc(NC2=C(N3CCCCC3)C(=O)c3ccccc3C2=O)cc1	6.3µM	?	?	0.32µM	–	?
SMILES	TGFb inhibitor	S2 tox	ATXN2 expr inh	RORgamma inh	HepG2 viability	VP16 counter
Fc1ccc(-c2cc(-c3ccccc3)c3c(n2)-c2cc(F)ccc2OC3)cc1	–	–	–	·	–	·
CCOc1ccc(NC(=O)n2ncc3c(C)cccc32)cc1	–	–	–	0.45µM	–	1.1µM
CC1=C/C(=N\NC(=S)Nc2cccnc2)CC(C)(C)C1	?	–	–	1.78µM	–	3.16µM
Cc1ccc(NC(=O)Cn2nnc(-c3nc(-c4ccncc4)no3)c2N)cc1	·	·	·	·	–	·
CCn1nc(C)c2c(-c3ccccc3)cc(=O)n(C(C)C(=O)NCCc3ccc(Cl)cc3)c21 (configuration not stated)	–	?	?	·	–	·
CC1(C)C=Cc2c(cc3occ(-c4ccc5c(c4)OCO5)c(=O)c3c2O)O1	·	·	·	–	·	–
CCCCc1ccc(NC(=O)C(C)CC)cc1 (configuration not stated)	–	–	–[11.3 µM]	1.4µM	–	4µM
CCCSCCCNC(=O)C1CCCN(C(=O)c2cnn(-c3ccccc3)c2-n2cccc2)C1 (configuration not stated)	16µM	–	–	·	–	·
Cc1ccc(-c2nc3ccccc3c(=O)n2O)cc1	–	–	–	?	–	14.1µM
O=C(CN1CCCc2ccccc21)N/N=C/c1ccc(O)cc1O	–	–	?	?	–	22µM
Cc1ccc(-n2c(-c3ccncc3)n[nH]c2=S)c(C)c1	–	–	–	11µM	–	?
Nc1n[nH]c(=S)n1-c1ccc(Cl)cc1	–	–	·	–	–	–
CC(=O)c1ccc(N(C)C)cc1	–	–	–	–	–	–
Cc1nn(-c2cc(C)c3ccccc3n2)c2c1CCC2	–	–	–	2.2µM	–	?
CCOc1cccc(-c2c(C(=O)N/N=C/c3ccncc3)nnn2-c2nonc2N)c1	–	–	–	–	–	–
COC(=O)N/N=C/c1ccc([N+](=O)[O-])s1	?	–	–	–	–	–
C=C(C)C1CC=C(C)/C(=N/NC(=O)COc2ccc(C)cc2)C1 (configuration not stated)	–	?	?	?	–	–
Cc1ccc(OCC(=O)c2ccc(Cl)s2)c([N+](=O)[O-])n1	–	–	–	?	–	20µM
Cc1c2cnn(-c3ccccc3)c(=O)c2c(C)n1CCCC(=O)Nc1cccc(F)c1	–	–	–	·	–	·
O=C(O)C1Nc2c(O)cc(Cl)c([N+](=O)[O-])c2C2C=CCC12 (configuration not stated)	–	?	·	10µM	–	–
S=C(Nc1cccnc1)N1CCCCC1	–	–	–	–	–	–
O=C(NCCCc1nc2ccccc2n1Cc1ccc(Cl)cc1)c1ccco1	·	·	·	·	–	·
Cc1ccc(/C=N/Nc2ccccn2)s1	?	–	–	?	–	11µM
N/C(=N\OCc1ccc([N+](=O)[O-])cc1)c1ccccn1	–	–	?	1.6µM	–	2.5µM
NC(=S)N/N=C1/CCSc2ccc3ccccc3c21	?	–	–	0.631µM	–	3.16µM
N/C(=N\OC(=O)c1ccccc1)c1ccccn1	–	–	?	1.6µM	–	?
COc1cccc(CN2CCOc3ccc(CN4C[C@@H](C)O[C@@H](C)C4)cc3C2)c1OC	·	–	·	·	·	·
